# V-ATPase pH = yeast V-ATPase proton transport regulation by pHLuorin. response, % at 10 µM. S. cerevisiae, pHLuorin cytosolic pH fluorescence. 350,000 compounds, 0.37% hits; in the data active means response mostly above about 7.3%, no sharp cut-off; inactive means mostly below about 5.4%; further: actives read high
# NALP3 yeast inh = inhibitors of NALP3 inflammasome in yeast; Yeast reconstituted NLRP3/ASC/caspase-1, beta-gal luminescence, 24 h; inhibition, % at 10 µM; 330,000 compounds, 0.39% hits;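 active means inhibition of 50% or more; inactive means inhibition below 50%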;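 further: plate controls were induced DMSO wells for no effect and uninduced yeast grown without galactose for full effect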
# NALP1 yeast inh = blocks the NALP1 inflammasome reconstituted in yeast; AID 2071; inhibition, % at 10 µM; 280,000 compounds, 0.61% hits; S. cerevisiae NALP1/ASC/caspase-1 growth, X-gal OD620, 72 h; in the data active means inhibition mostly above about 24%, no sharp cut-off; inactive means mostly below about 32%
# TIM10 inh = TIM10 yeast growth inhibition. S. cerevisiae TIM10 strain growth, BacTiter-Glo luminescence, 24 h. inhibition, % at 10 µM. 330,000 compounds, 1.4% hits. AID 463195;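 active means inhibition of 40% or more at the single tested concentration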;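 further: wild-type TIM10 isogenic control strain grown at permissive 25 °C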
# tim10-1 inh = inhibits growth of tim10-1 mutant yeast. inhibition, % at 20 µM. AID 463190. 330,000 compounds, 2.2% hits. S. cerevisiae tim10-1 ts strain growth, BacTiter-Glo, 24 h;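 active means inhibition of at least 40%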;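 further: mutant grown at 25 °C; 0% = DMSO wells with yeast and 100% = wells holding no yeast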
# tim23-1 inh = tim23-1 yeast growth inhibition; inhibition, % at 20 µM; 330,000 compounds, 1.3% hits; S. cerevisiae tim23-1 growth, BacTiter-Glo luminescence, 24 h;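 active means growth inhibition of the mutant yeast at or above 50%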;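 further: temperature-sensitive mutant grown at 25 °C; plate controls were DMSO-treated mutant yeast for no effect and medium wells lacking yeast for full effect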
# tim10-1 conf = confirmation of tim10-1 mutant yeast growth inhibitors; shares compounds with tim10-1 inh; S. cerevisiae tim10-1 ts strain growth, BacTiter-Glo, 24 h; inhibition, % at 20 µM; 7,400 compounds, 56% hits; AID 463213;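 active means inhibition of yeast growth at or above a set limit in either of two repeat tests at 20 µM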;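 further: tim10-1 mutant grown at permissive 25 °C to find synthetic lethal compounds; 0% = DMSO yeast wells and 100% = medium wells without yeast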
# An asterisk follows results filed as active; . = not tested or not shown. Rows were chosen to be rich in hits. Some 4.2% of all compounds tested hit in one or more screens of this group.
SMILES,V-ATPase pH,NALP3 yeast inh,NALP1 yeast inh,TIM10 inh,tim10-1 inh,tim23-1 inh,tim10-1 conf
Cc1cc(F)ccc1S(=O)(=O)N1CCC2(CC1)OCCN2S(=O)(=O)c1cccs1,3.0,6.5,.,-10.9,16.5,37.1,.
N#C/C(=C\c1ccc(O)c(Br)c1)C(=O)NCc1ccccc1,1.4,15.1,-9.3,19.3,47.3*,28.1,17.0
CC1=NN(c2ccc(Cl)c(C(=O)O)c2)C(=O)/C1=C\c1ccc(-c2ccc(C(=O)O)cc2)o1,-0.9,.,0.3,.,.,.,.
COc1ccc(Br)c(-c2nnc(CS(=O)(=O)c3ccccc3)o2)c1,-1.7,0.5,-1.6,24.4,45.9*,48.0,38.8*
Cc1ccc(NC(=O)c2ccc(Cl)c(N3C(=O)C=CC3=O)c2)cc1,-0.4,-0.9,5.2,26.5,67.7*,12.7,78.8*
O=C(Nc1ccc(S(=O)(=O)N2CCCCC2)cc1)c1cccnc1Cl,1.9,17.9,.,19.6,42.2*,22.2,25.8
Cc1ccn2cc(CCNC(=O)COc3ccccc3)nc2c1,-0.5,-0.9,15.3,-2.2,1.7,13.2,.
CCNC(=S)NNC(=O)c1cc(-c2ccccc2C)nc2ccccc12,1.0,14.3,8.8,32.8,46.1*,32.5,46.3*
COc1ccc(-c2oc3ncnc(NCCCN(C)C)c3c2-c2ccc(OC)cc2)cc1,5.4,13.8,22.3,18.6,40.1*,16.9,42.0*
CCOC(=O)C1(CCOc2ccccc2)CCN(CC(O)CO)CC1 (centres undefined),1.4,1.8,18.5,-1.5,-13.8,-8.7,.
O=C(c1cc(COc2c(F)cccc2F)on1)N1CCN(C2CCCCC2)C(=O)C1,-3.4,3.1,12.1,-8.0,22.3,24.4,.
CC(C)(C)OC(=O)N1CCc2onc(-c3ccc(Cl)cc3)c2C1=O,-0.4,.,.,.,.,.,.
Cc1cc(C)n(CC(=O)N2N=C(C(F)F)CC2(O)C(F)F)n1 (centres undefined),-4.6,13.3,16.0,-5.1,5.4,7.9,.
COc1cccc(N=Nc2ccc3ccccc3c2O)c1,0.9,1.5,22.6,13.3,46.0*,32.3,31.0*
CC(=O)N1CCN(Cc2nc3cc(NC(=O)COc4cccc(C)c4)ccc3n2C)CC1,-3.0,-10.4,-3.3,11.9,10.4,-1.8,.
CC(C)CC(O)C1CCN(C(=O)CCc2nnc(-c3ccccc3)o2)CC1 (centres undefined),3.0,22.0,4.0,4.9,0.7,4.9,.
CCCNS(=O)(=O)c1cc2c3c(c1)CCN3C(=O)CC2,3.1,13.1,15.1,1.3,2.2,4.8,.
COC(=O)c1ccc(NS(=O)(=O)c2ccc(SC)cc2)cc1,2.4,29.2,.,13.2,40.5*,31.5,20.8
Brc1ccc(-c2csc3ncnc(-n4nnc5ccccc54)c23)cc1,1.4,-6.0,20.9,14.5,45.2*,49.3,32.2*
O=C(Nc1ccc(Cl)c(S(=O)(=O)N2CCCCC2)c1)c1ccco1,-2.6,-5.5,.,19.5,19.7,44.8,.
COc1cc(/C=C(\C#N)C(=O)NCc2cccs2)ccc1O,1.9,15.1,19.6,27.8,42.3*,30.0,28.5
O=C(c1cc(COc2ccc(F)c(F)c2)on1)N1CCN(C2CCCCC2)C(=O)C1,-0.7,18.6,27.3,-17.6,40.4*,33.1,-29.4
Cc1cc(Nc2ccccc2Cl)nc(-c2ccccc2O)n1,0.3,7.9,1.4,20.9,53.0*,31.7,41.3*
CC(Cc1ccsc1)NC(=O)CCc1nnc(CCc2ccccc2)o1 (centres undefined),-2.9,-13.5,5.2,14.4,21.5,2.3,.
O=C(CC1S/C(=N/N=C2CCCCCC2)NC1=O)Nc1ccc(Br)cc1F (centres undefined),-2.9,20.8,-12.8,17.1,44.0*,34.6,21.5
SMILES,V-ATPase pH,NALP3 yeast inh,NALP1 yeast inh,TIM10 inh,tim10-1 inh,tim23-1 inh,tim10-1 conf
Nc1cc2c(cc1N)-c1ccccc1C2,-3.9,.,.,.,.,.,.
COc1cc(C2=NOC(C(=O)N3CCCc4ccccc43)C2)cc(OC)c1OC (centres undefined),-8.3,12.8,1.5,20.8,40.1*,23.8,26.1
Oc1ccc(CN2CCN(c3ccccc3)CC2)c2cccnc12,3.7,-26.9,2.6,-34.1,66.3*,17.8,-37.3
CC(=O)c1ccc(NC(=O)C2CCN(S(=O)(=O)c3cccc4cccnc34)CC2)cc1,1.7,3.3,16.5,18.4,41.5*,36.7,28.6
CC(CNC(=O)COc1ccccc1)OC(=O)Nc1ccc(Cl)c(Cl)c1 (centres undefined),2.4,25.4,28.1,33.4,49.6*,41.1,42.8*
O=C(/C=C/c1cccs1)Nc1cccc(NC(=O)/C=C/c2cccs2)n1,-1.8,18.4,29.8,30.6,40.1*,35.3,11.1
O=C(CNC(=O)c1sc2ccccc2c1Cl)NCc1cccnc1,2.2,16.2,-5.4,-15.4,3.1,-7.0,.
C[C@H]1CN([C@@H](C)CO)C(=O)CCCn2cc(nn2)CO[C@@H]1CN(C)C(=O)Nc1ccccc1C(F)(F)F,-1.1,.,.,.,.,.,.
CCCCc1cc(=O)oc2cc(OCC(=O)NCc3ccccn3)ccc12,-2.0,16.2,16.5,2.3,47.7*,22.6,-2.4
OC1(c2ccc(OC(F)F)cc2)CSC(=Nc2cccnc2)N1C1CC1 (centres undefined),-1.9,12.5,3.2,-9.9,40.6*,-1.3,24.2
Cc1ccccc1CN1CCN(c2nc3ccccc3s2)CC1,-1.7,14.5,0.2,5.2,41.5*,40.3,23.8
O=C(COC(=O)CCS(=O)(=O)c1ccccc1)Nc1cc(S(=O)(=O)N2CCCCC2)ccc1Cl,5.4,25.4,.,27.4,40.4*,37.5,42.2*
CCCn1nnnc1NCc1ccccc1Cl,-0.9,23.0,1.1,-6.8,-4.9,-0.1,.
CCCCC1=CC2=CC(=O)C(C)(OC(=O)c3ccc(Cl)nc3)C(=O)C2=CO1 (centres undefined),.,3.5,.,0.4,8.1,16.4,.
CCCOc1ccc(Cc2nn3c(=O)/c(=C/c4ccco4)sc3nc2=O)cc1,-12.9,5.0,3.7,20.1,19.7,24.3,.
COc1cccc(OC)c1C(=O)Nc1cccc(NC(=O)c2cccs2)c1,-0.3,13.6,23.3,3.6,12.2,21.2,.
Cc1ccc(C)c(S(=O)(=O)ON2C(=O)c3ccccc3C2=O)c1,2.0,4.5,18.8,26.0,70.0*,12.8,51.6*
COc1ccc(OCC(=O)N2N=C(C(F)F)CC2(O)C(F)F)cc1 (centres undefined),-0.1,-3.7,20.2,1.8,52.8*,21.2,42.5*
O=C(Nc1ccc(F)cc1F)c1cccc(S(=O)(=O)N2CCCCC2)c1,-3.4,-6.4,.,12.4,46.4*,41.2,22.1
O=S(=O)(Nc1nc(-c2sccc2Cl)cs1)c1cc(Cl)ccc1Cl,-3.4,8.6,-2.8,33.4,43.1*,36.8,13.3
